In the OligoGym collection:

These sequences were tested against HSPA1A (assay: pooled miR-30 sensor sort-seq; sequence = guide strand). Conditions: shRNA.
Also: reference of the scale not given here.

| Sequence | sensor-assay potency score (higher = more potent) |
| --- | --- |
| TTCTTCTTGTCGGCCTCGCTGA | -0.634 |
| TTGACACTTGTCCAGCACCTTC | -1.05 |
| AAATTGAGAACTGACAAACAGA | -0.814 |
| TCAACATTGCAAACACAGGAAA | -1.05 |
| TTGTCCAGCACCTTCTTCTTGT | 0.221 |
| TTGTCGGCCTCGCTGATCTTGC | -1.46 |
| TGCAAAGTCTTGAAGCTCCAAA | -0.87 |
| TTAAAAAGAAGAAATAGTCGTA | 0.533 |
| TTCAACATTGCAAACACAGGAA | 0.422 |

The sequences below were run against HSPA1L in the same assay as above. Conditions: shRNA.

| Sequence | sensor-assay potency score (higher = more potent) |
| --- | --- |
| TTCTCTTATGATCAAACTCATC | -1.68 |
| TTAGTCAATACCATCGAAGAGA | -1.19 |
| TAATCTTGCCCTTCAAACCTTC | -0.52 |
| AACTTAGTCAATACCATCGAAG | -0.727 |
| TAAGTCCAGCAATCACACCTGC | -0.0929 |
| TAGGGTTACACATCTGCTCCAA | 0.367 |
| TTTATCAGACTCACTAATCTTG | 0.0614 |
| TAGAGTTTTGTGATGATAGGGT | 0.798 |
| TTGGTTGTCAGAGTAGGTGGTG | 0.316 |
| TTCTTAGCACATTAAGTCCAGC | -0.826 |
| TTTATATTTCTCAGCATCCAGA | -0.719 |
| TTTCTCAGCATCCAGAACCATG | -1.49 |

The sequences below were run against IBTK in the same assay as above. Conditions: shRNA.

| Sequence | sensor-assay potency score (higher = more potent) |
| --- | --- |
| TTTGCTTTCTTGAACATAGTTT | -0.494 |
| TAACACAGACTGTAGCTCCATC | -0.515 |
| TAAACAGCTTCTCTAGTCCATA | -1.24 |
| TTGAGCTTGATTACTTTTGTAA | 0.24 |
| TCTTCTTGCACTGATAGTCTGC | -0.142 |
| TAATACAACAGTATGATCCTTA | 1.02 |
| TTATCTTGAATATACAGACTAA | -0.465 |
| TAAACTGTAAACAAGACAGTTT | -0.0719 |
| TAGCATAGCAGCATTCTTCAGG | -0.0417 |
| TTCTTGAACATAGTTTCCGAAT | -1.25 |
| TTGCACTATACATTGCTGCAAA | -0.722 |
| TAAGCCAATCTAACACTCCTTT | 0.0727 |

What follows are sequences tested against ICAM4 in the same assay as above. Conditions: shRNA.

| Sequence | sensor-assay potency score (higher = more potent) |
| --- | --- |
| TTGTAGGCGGTGATCCTGGAGG | -1.08 |
| TGCACAGCCACGAACTCCGGGC | -1.29 |
| TATTCCTCTTTTTCTCGCTCAG | -0.694 |
| TTTTCCTGCGCAGGTCACGAGG | -1.77 |
| TAGCTAGGCACTTGCATAGGTA | -0.927 |
| TAGGCGGTGATCCTGGAGGTGG | -1.35 |
| TTTGTAGGCGGTGATCCTGGAG | -0.0996 |
